Inconclusive results are not listed. A call without a number means that no potency is given here. Active and inactive are the calls of the source. Calls follow the shape of the dose curve; as a rule, active = well fitted activation curve with a large enough effect; inconclusive = small, poorly fitted or top-dose-only effect; inactive = flat fitted curve, though single readings scatter.
experiment: Cellular Toxicity (caspase-3) H-4-II-E (AID 663); conditions: H-4-II-E rat hepatoma; Potency: caspase-3 activation; series mostly up to 92.2 µM;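 also: cells exposed to compound for 16 hr before readout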
Text: NIH Chemical Genomics Center [NCGC]
NIH Molecular Libraries Screening Centers Network [MLSCN]
National Institutes of Environmental Health Sciences [NIEHS]
National Toxicology Program [NTP]
We have developed a 1536-well cell-based assay for quantitative high throughput screening (qHTS) against a number of cell lines to determine in vitro caspase 3/7 of small molecules. This particular assay uses the H-4-II-E cell line which is derived from rat hepatoma.
NCGC Assay Protocol Summary:
The Caspase-Glo 3/7 assay (Promega) is a homogeneous method to measure caspase-3 and caspase-7 activities in cultured cells. The quantitation of caspase 3/7 activity is based on the cleavage of a peptide-aminoluciferin substrate. After caspase cleaves the substrate the free aminoluciferin is liberated and serves as the substrate of luciferase, which generates the light. The luminescent signal is proportional to amount of caspase 3/7 activity present.
Using the Caspase-Glo 3/7 assay, the amount of caspase 3/7 activity was measured in the H-4-II-E cell line with complete culture medium following compound treatment for 16 hours. The assay was performed in opaque white 1536-well plates. In the screen, tamoxifen and doxorubicin were used as positive controls. Library compounds were measured for their ability to cause the activation of caspase 3/7 in the cell line, as reflected by an increase in luminescence signal, in a concentration-dependent manner. Data were normalized to the controls for basal activity (DMSO only) and 100% stimulation (100 uM tamoxifen). AC50 values were determined from concentration-response data modeled with the standard Hill equation.
qHTS protocol for caspase 3/7 assay in H-4-II-E cells
[Step] [Parameter] [Value] [Description]
1. Reagent; 5 uL; 1500 H-4-II-E cells/well
2. Time; 5 hr; 37 °C incubation
4. Controls; 23 nL; Tamoxifen 0.23 uM to 100 uM & Doxorubicin 7.0 pM to 100 uM
5. Time; 16 hr; 37 °C incubation
6. Reagent; 5 uL; Caspase-Glo 3/7 reagent
7. Time; 20 min; Room Temperature
8. Detection; Luminescence; Viewlux plate reader
Keywords: caspase 3/7, apoptosis, H-4-II-E cell line, luminescence, NTPHTS, NTPHTS_NCGC, NIEHS, EPA, DSSTox, MLSMR, MLSCN, NIH Roadmap, qHTS, NCGC

Row | Structure (SMILES) | Potency
1 | CC[N+](=O)[O-] | inactive
2 | CC(C)OC(=O)Cc1ccccc1 | inactive
3 | CC(C)(COCC1CO1)COCC1CO1 (stereo not given) | inactive
4 | Clc1ccc(C(c2ccccc2Cl)C(Cl)(Cl)Cl)cc1 (stereo not given) | inactive
5 | Cl/C=C\Cl | inactive
6 | Nc1cc(Cl)cc(C(=O)O)c1Cl | inactive
7 | Cc1cc(-c2cc(C)c(N)c(C)c2)cc(C)c1N | inactive
8 | O=[N+]([O-])c1ccc(Cl)c(Cl)c1Cl | inactive
9 | CC(C)CON=O | inactive
10 | c1ccc(NNc2ccccc2)cc1 | inactive
11 | CCOP(=S)(OCC)SCCSCC | inactive
12 | CCCCOC(C)=O | inactive
13 | Nc1ccc(Cc2ccc(N)cc2)cc1 | inactive
14 | C=CCCC#N | inactive
15 | O=[N+]([O-])c1ccccc1CCl | inactive
16 | Cc1ccc([N+](=O)[O-])cc1 | inactive
17 | Nc1cc(Cl)cc(Cl)c1 | inactive
18 | Cc1ccc2c(C)cccc2c1 | inactive
19 | Nc1c(Br)cc([N+](=O)[O-])cc1[N+](=O)[O-] | inactive
20 | Cc1cc(N=Nc2ccccc2C)ccc1N | inactive

Row | Structure (SMILES) | Potency
21 | ClCC(Cl)Cl | inactive
22 | c1ccc(N=NNc2ccccc2)cc1 | inactive
23 | CCOC(=O)C1OC1(C)c1ccccc1 (stereo not given) | inactive
24 | O=[N+]([O-])c1cc(Cl)c(Cl)cc1Cl | inactive
25 | CCBr | inactive
26 | O=C(Cl)OCc1ccccc1 | inactive
27 | Nc1ccc(-c2ccc(N)cc2)cc1 | inactive
28 | [N-]=[N+]=[N-] | inactive
29 | Nc1ccc(Cc2ccc(N)c(Cl)c2)cc1Cl | inactive
30 | CCC(Cl)[N+](=O)[O-] (stereo not given) | inactive
31 | Oc1cccc(Cl)c1 | inactive
32 | C=CCCl | inactive
33 | COP(=S)(OC)SCn1nnc2ccccc2c1=O | inactive
34 | Cc1ccc(N=C=O)cc1N=C=O | inactive
35 | CN(C)C(=O)Nc1cccc(C(F)(F)F)c1 | inactive
36 | N#CC(Br)Br | inactive
37 | CC(C)(Cl)Cl | inactive
38 | CCN(CC)CCO | inactive
39 | N#C/C=C/C#N | inactive
40 | CCC/C=N/O | inactive
